Measured values from PubChem BioAssay AID1159580 (chemical genetic matrix, 2015).
About 2,000 (36%) of roughly 5,500 compounds were called active. Inconclusive results (about 18%) are left out. Cut-off read from the data, not from the text of the source: active = normalized growth mostly below about 0.91 (no sharp cut-off); inconclusive = no clear call, values can overlap the other calls; inactive = mostly above about 0.92. The list shows a part of the results.

Assay: chemical genetic growth profiling, strain panel (AID 1159580);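 note: tested at 20 µM; growth read once vehicle control cultures reached saturation at 30 °C; 1 = growth at the plate median or of vehicle wells; lower values mean less growth of the strain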
Conditions: growth OD

Measured: normalized growth

CC(C)CCCC(C)C1CCC2C3=CC[C@H]4C[C@@H](O)CC[C@]4(C)C3CC[C@@]21C (some centres not stated)
inactive: S. cerevisiae deletion strains, locus YJR066W, strain TOR1, hits give low values 0.943 | S. cerevisiae deletion strains, locus YJR075W, strain HOC1, hits give low values 0.995 | S. cerevisiae deletion strains, locus YKL009W, strain mrt4, hits give low values 0.997 | S. cerevisiae deletion strains, locus YKL068W, hits give low values 1 | S. cerevisiae deletion strains, locus YKL085W, strain MDH1 (second series), hits give low values 0.988 | S. cerevisiae deletion strains, locus YKL085W, strain MDH1, hits give low values 0.988 | S. cerevisiae deletion strains, locus YKL160W, strain elf1, hits give low values 0.964 | S. cerevisiae deletion strains, locus YKR001C, strain vps1, hits give low values 0.983 | S. cerevisiae deletion strains, locus YKR026C, strain gcn3, hits give low values 0.999 | S. cerevisiae deletion strains, locus YKR091W, strain srl3, hits give low values 0.967 | S. cerevisiae deletion strains, locus YLL001W, strain dnm1, hits give low values 0.988 | S. cerevisiae deletion strains, locus YLL026W, hits give low values 0.988 | S. cerevisiae deletion strains, locus YLL041C, strain sdh2, hits give low values 0.975 | S. cerevisiae deletion strains, locus YLR027C, strain aat2, hits give low values 0.982 | S. cerevisiae deletion strains, locus YLR039C, strain RIC1, hits give low values 0.828 | S. cerevisiae deletion strains, locus YLR058C, strain SHM2, hits give low values 1.02 | S. cerevisiae deletion strains, locus YLR102C, strain apc9, hits give low values 0.99 | S. cerevisiae deletion strains, locus YLR113W, strain HOG1, hits give low values 1.03 | S. cerevisiae deletion strains, locus YLR221C, strain rsa3, hits give low values 0.946 | S. cerevisiae deletion strains, locus YLR258W, strain gsy2, hits give low values 1 | S. cerevisiae deletion strains, locus YLR262C, strain YPT6 (second series), hits give low values 0.859 | S. cerevisiae deletion strains, locus YLR262C, strain YPT6, hits give low values 0.816 | S. cerevisiae deletion strains, locus YLR268W, strain sec22, hits give low values 0.978 | S. cerevisiae deletion strains, locus YLR320W, strain mms22, hits give low values 0.952 | S. cerevisiae deletion strains, locus YLR330W, strain CHS5, hits give low values 1.04 | S. cerevisiae deletion strains, locus YLR342W, strain FKS1 (second series), hits give low values 1.04 | S. cerevisiae deletion strains, locus YLR342W, strain FKS1, hits give low values 0.994 | S. cerevisiae deletion strains, locus YLR357W, strain rsc2, hits give low values 1.04 | S. cerevisiae deletion strains, locus YLR370C, strain arc18, hits give low values 0.964 | S. cerevisiae deletion strains, locus YLR371W, strain rom2, hits give low values 0.998 | S. cerevisiae deletion strains, locus YLR384C, strain iki3, hits give low values 0.985 | S. cerevisiae deletion strains, locus YLR418C, strain cdc73, hits give low values 0.943 | S. cerevisiae deletion strains, locus YML016C, strain PPZ1, hits give low values 1.01 | S. cerevisiae deletion strains, locus YML032C, strain rad52, hits give low values 1 | S. cerevisiae deletion strains, locus YML120C, strain ndi1, hits give low values 0.965 | S. cerevisiae deletion strains, locus YML124C, strain tub3, hits give low values 0.996 | S. cerevisiae deletion strains, locus YMR058W, strain fet3, hits give low values 0.965 | S. cerevisiae deletion strains, locus YMR078C, strain ctf18, hits give low values 0.989 | S. cerevisiae deletion strains, locus YMR125W, strain sto1, hits give low values 1 | S. cerevisiae deletion strains, locus YMR129W, hits give low values 0.992 | S. cerevisiae deletion strains, locus YMR205C, strain PFK2, hits give low values 1 | S. cerevisiae deletion strains, locus YMR223W, strain ubp8, hits give low values 0.99 | S. cerevisiae deletion strains, locus YMR231W, strain pep5, hits give low values 0.991 | S. cerevisiae deletion strains, locus YMR263W, strain SAP30, hits give low values 1.03 | S. cerevisiae deletion strains, locus YMR307W, strain GAS1, hits give low values 1.05 | S. cerevisiae deletion strains, locus YNL067W, strain RPL9B, hits give low values 0.991 | S. cerevisiae deletion strains, locus YNL071W, strain lat1, hits give low values 0.932 | S. cerevisiae deletion strains, locus YNL183C, strain NPR1, hits give low values 0.939 | S. cerevisiae deletion strains, locus YNL209W, strain ssb2, hits give low values 0.987 | S. cerevisiae deletion strains, locus YNL233W, strain BNI4, hits give low values 0.984 | S. cerevisiae deletion strains, locus YNL248C, strain rpa49, hits give low values 0.922 | S. cerevisiae deletion strains, locus YNL250W, strain rad50, hits give low values 0.999 | S. cerevisiae deletion strains, locus YNL271C, strain bni1, hits give low values 0.994 | S. cerevisiae deletion strains, locus YNL298W, strain CLA4, hits give low values 0.985 | S. cerevisiae deletion strains, locus YNL307C, strain MCK1, hits give low values 0.996 | S. cerevisiae deletion strains, locus YNL322C, strain KRE1 (second series), hits give low values 0.98 | S. cerevisiae deletion strains, locus YNR049C, strain mso1, hits give low values 0.982 | S. cerevisiae deletion strains, locus YNR052C, strain pop2, hits give low values 0.984 | S. cerevisiae deletion strains, locus YOL012C, strain htz1 0.805 | S. cerevisiae deletion strains, locus YOL147C, strain pex11, hits give low values 0.994 | S. cerevisiae deletion strains, locus YOR001W, strain rrp6, hits give low values 0.946 | S. cerevisiae deletion strains, locus YOR061W, strain CKA2, hits give low values 1.01 | S. cerevisiae deletion strains, locus YOR069W, strain VPS5, hits give low values 1.01 | S. cerevisiae deletion strains, locus YOR070C, strain gyp1, hits give low values 0.985 | S. cerevisiae deletion strains, locus YOR080W, strain dia2, hits give low values 0.981 | S. cerevisiae deletion strains, locus YOR083W, strain WHI5, hits give low values 0.947 | S. cerevisiae deletion strains, locus YOR106W, strain vam3, hits give low values 0.935 | S. cerevisiae deletion strains, locus YOR136W, strain idh2, hits give low values 0.993 | S. cerevisiae deletion strains, locus YOR144C, strain elg1, hits give low values 0.998 | S. cerevisiae deletion strains, locus YOR184W, strain ser1, hits give low values 0.969 | S. cerevisiae deletion strains, locus YOR231W, strain MKK1, hits give low values 0.976 | S. cerevisiae deletion strains, locus YOR265W, strain rbl2, hits give low values 0.985 | S. cerevisiae deletion strains, locus YOR270C, strain vph1, hits give low values 0.794 | S. cerevisiae deletion strains, locus YOR290C, strain snf2, hits give low values 1.01 | S. cerevisiae deletion strains, locus YOR316C, strain cot1, hits give low values 0.988 | S. cerevisiae deletion strains, locus YPL051W, strain arl3, hits give low values 0.951 | S. cerevisiae deletion strains, locus YPL078C, strain atp4, hits give low values 0.925 | S. cerevisiae deletion strains, locus YPL106C, strain sse1, hits give low values 1.03 | S. cerevisiae deletion strains, locus YPL240C, strain hsp82, hits give low values 0.97 | S. cerevisiae deletion strains, locus YPL241C, strain CIN2, hits give low values 1.01 | S. cerevisiae deletion strains, locus YPL256C, strain CLN2, hits give low values 1 | S. cerevisiae deletion strains, locus YPR119W, strain clb2, hits give low values 0.99 | S. cerevisiae deletion strains, locus YPR141C, strain kar3, hits give low values 0.994 | S. cerevisiae deletion strains, locus YPR163C, strain tif3, hits give low values 0.994 | S. cerevisiae deletion strains, locus YPR167C, strain met16, hits give low values 1.01 | S. cerevisiae deletion strains, strain wtn01, hits give low values 0.97 | S. cerevisiae strains, strain wild type, hits give low values 1.04
